This is a sample that favours compounds with a hit; in the whole collection about 27% have one here.
sEH inh – blocks human soluble epoxide hydrolase activity. P34913. recombinant human sEH enzymatic activity assay. inhibition, % at 2 µM. 91,000 compounds, 0.34% hits; in the data active = inhibition above about 80%
Target sequence (P34913 whole entry, looked up): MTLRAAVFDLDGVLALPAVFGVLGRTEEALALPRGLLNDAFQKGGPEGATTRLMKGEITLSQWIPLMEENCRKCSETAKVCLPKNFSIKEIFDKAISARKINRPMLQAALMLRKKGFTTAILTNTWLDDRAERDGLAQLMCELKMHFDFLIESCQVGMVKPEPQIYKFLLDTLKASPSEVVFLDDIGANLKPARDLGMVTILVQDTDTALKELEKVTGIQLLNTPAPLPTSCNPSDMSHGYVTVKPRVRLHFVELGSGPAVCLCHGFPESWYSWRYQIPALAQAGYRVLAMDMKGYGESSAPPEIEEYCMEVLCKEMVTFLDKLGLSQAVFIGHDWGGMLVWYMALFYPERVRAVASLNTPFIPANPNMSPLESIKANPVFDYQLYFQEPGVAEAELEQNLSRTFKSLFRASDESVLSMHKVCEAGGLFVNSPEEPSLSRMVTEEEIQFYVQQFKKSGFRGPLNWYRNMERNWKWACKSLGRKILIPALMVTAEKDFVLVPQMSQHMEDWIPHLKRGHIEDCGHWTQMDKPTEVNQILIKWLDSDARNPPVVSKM
CYP2C19 activ – cytochrome P450 2C19 (human) activation; P33261; recombinant CYP2C19, luciferin-H EGE luminescence; active compounds read high; 0 = fully inhibited enzyme, 1 = untreated enzyme; activation factor at 5 µM; 96,000 tested, under 10 active; AID 1025;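 active = activation factor of at least 2 at 5 µM in the primary screen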;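 also: 0 = wells with 2.5 mM tranylcypromine and 1 = vehicle-only wells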
CYP2C9 activ – increases human cytochrome P450 2C9 activity. recombinant CYP2C9, luciferin-H conversion, luminescence; active compounds read high; factor 1 = untreated enzyme, 0 = blocked. activation factor at 5 µM. 96,000 compounds, 1.4% hits;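 active = activation factor of 2 or more for CYP2C9 at a 5 µM dose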;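 also: 0 = sulfaphenazole-blocked wells and 1 = vehicle-only wells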
sEH act – activators of human soluble epoxide hydrolase | P34913 | purified human sEH enzymatic activity, activator screen | activation, % at 2 µM | 91,000 compounds, 0.04% hits; in the data active = activation above about 37%
CYP2C9 inh – blocks human cytochrome P450 2C9; inhibition, % at 5 µM; P11712; 96,000 compounds, 20% hits; CYP2C9 Supersomes, luciferin-H conversion, luminescence;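 active = blocking of liver enzyme CYP2C9 beyond about 50% at 5 µM, limit read from the data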
CYP2C19 inhib – blocks human cytochrome P450 2C19 | inhibition, % at 5 µM | AID 778 | 96,000 compounds, 21% hits | CYP2C19 Supersomes, luciferin-H EGE luminescence, 30 min | P33261;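 active = CYP2C19 inhibition above a set limit at 5 µM in the primary screen, cut at about 50% in these data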;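 also: plate controls were negative control wells for no effect and 2.5 mM tranylcypromine positive control for full effect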
Active calls of the source: *; · = not tested or not shown.

SMILES	sEH inh	CYP2C19 activ	CYP2C9 activ	sEH act	CYP2C9 inh	CYP2C19 inhib
CC(C)CCn1c(N2CCN(Cc3ccccc3)CC2)nc2c1c(=O)[nH]c(=O)n2C	-18.4	0.2	0.2	14.7	76.0*	77.4*
CCOCc1cn(CC(=O)c2ccc(Cl)cc2)c(C)nc1=N	-0.7	1.1	1.2	-1.3	-24.3	-13.0
Cc1nn(CC(O)CN2c3ccccc3Sc3ccccc32)c(C)c1Br (centres undefined)	-5.5	0.1	0.1	-0.3	93.0*	88.6*
COc1cc(/C=C(/C(=O)c2cccs2)c2nc3ccccc3[nH]2)ccc1O	4.0	0.8	0.5	-5.4	54.9*	23.1
CCCn1c(=O)c(Cc2ccccc2)c(O)c2ccccc21	·	0.6	0.6	·	38.1	44.8
O=C(COC(=O)c1cccc(S(=O)(=O)N2CCc3ccccc3C2)c1)NCc1ccco1	·	0.7	0.6	·	41.8	28.2
Cn1c(=O)c2c(ncn2CCN(CCO)Cc2ccccc2)n(C)c1=O	8.9	1.1	1.1	-10.2	-10.3	-6.3
Cc1cc(OC(C)C)c2c(-c3ccccc3)cc(=O)oc2c1	-2.3	0.6	0.2	4.6	80.4*	43.4
CCN(CC)S(=O)(=O)c1ccc(NC(=O)COC(=O)c2ccc(Br)o2)cc1	27.9	0.8	0.3	-27.1	67.2*	20.8
O=c1sc2ccccc2n1CCCOc1ccccc1	2.3	0.5	0.4	1.1	62.2*	47.1
O=C(NCC1CCCO1)c1onc(CSc2cccc3ccccc23)c1C(=O)O (centres undefined)	-1.2	0.5	0.2	7.2	82.2*	45.9
CCOC(=O)c1c(NC(=O)CSc2nc3cccnc3n2C)sc(C(C)=O)c1C	5.5	0.7	0.3	-6.8	69.2*	27.1
Cc1ccc(S(=O)(=O)N2CCSC2C(=O)O)cc1 (centres undefined)	7.1	·	·	-7.2	·	·
CCc1c(C)sc(NC(=O)c2cc(C)on2)c1C#N	0.1	1.2	1	0.0	4.5	-15.4
COC(=O)C(C)Sc1nc2c(c(=O)n1-c1ccccc1)SCC2 (centres undefined)	·	0.1	0.3	·	69.2*	88.7*
Clc1ccc(Cn2ncc3c(NCc4ccccc4)ncnc32)cc1	-6.3	1.1	0.6	1.8	40.3	-9.3
Cc1c(N=Cc2cc3c(cc2Cl)OCO3)c(=O)n(-c2ccccc2)n1C	·	1	1	·	-1.3	-1.7
CCOC(=O)CN1NC2(CCCC(C)C2)NC1=S (centres undefined)	-2.6	0.4	1	3.4	-3.7	61.2*
Cc1ccc(CS/C(Nc2ccccc2C)=C(\C#N)C(=O)NCc2ccco2)c(C)c1	-6.5	0.5	0.6	6.2	41.8	50.6*
O=C(/C=C/Nc1cccc(C(F)(F)F)c1)c1ccc(Oc2ncccn2)cc1	-1.7	0.7	1.1	-0.3	-5.4	29.4
Cc1ccc(S(=O)(=O)N(CCCO)Cc2cc3c(C)ccc(C)c3[nH]c2=O)cc1	4.6	0.9	0.4	-6.2	56.2*	8.9
Cc1nc(SCC(=O)NC2CCCC2)[nH]c(=O)c1Cc1ccccc1	-6.6	0.8	0.5	4.6	45.5	15.6
COc1ccc(N2CC(C(=O)NCCCN3CCOCC3)CC2=O)cc1 (centres undefined)	1.2	1	0.9	-1.5	13.2	1.1
CCOC(=O)C1C(=O)CC(O)(c2ccccc2)CC1c1ccccc1 (centres undefined)	1.6	0.3	0.2	-1.9	82.0*	73.1*
CC(C)N(CCCNC(=O)CC1Oc2ccccc2NC1=O)Cc1ccccc1 (centres undefined)	·	1	1.1	·	-5.1	-2.8
CC(C)(C)c1ccccc1OCCOCCSc1ncccn1	-9.5	1.4	1.2	7.5	-17.5	-35.3
CCOP(=O)(OCC)C(C#N)=C1SCN(c2ccccc2)CS1	-8.4	·	·	12.4	·	·
Cc1cccn2c(=O)c(/C=C(\C#N)S(=O)(=O)c3ccccc3)c(N3CCC(C(N)=O)CC3)nc12	3.2	0.7	0.2	-3.3	81.7*	29.5
CC(C)c1nc2cc3ccccc3cc2[nH]1	-4.2	0.9	0.9	4.5	12.8	11.5
Cc1cc(OCCCC(=O)N2CCCCC2)cc(C)c1Cl	-17.0	0.1	1	20.2	-1.8	93.4*

Compound activity (PubChem BioAssay)
